Measurements from PubChem BioAssay AID1159580 (chemical genetic matrix, 2015).
Hit rate of the full screen: of about 5,500 compounds, about 2,000 (36%) were called active. Another 18% or so got no clear call; they are omitted. No stated cut-off is given here; in the data, active means normalized growth mostly below about 0.91 (no sharp cut-off); inconclusive means no clear call, values can overlap the other calls; inactive means mostly above about 0.92. Some of the results follow.

Assay: chemical genetic growth profiling, strain panel (AID 1159580);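 further: tested at 20 µM; growth read once vehicle control cultures reached saturation at 30 °C; 1 = growth at the plate median or of vehicle wells; lower values mean less growth of the strain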
Conditions: growth OD
[1] = S. cerevisiae deletion strains, locus YBR021W, strain FUR4, hits give low values
[2] = S. cerevisiae deletion strains, locus YBR229C, strain ROT2, hits give low values
[3] = S. cerevisiae deletion strains, locus YCL029C, strain bik1, hits give low values
[4] = S. cerevisiae deletion strains, locus YDL035C, strain GPR1, hits give low values
[5] = S. cerevisiae deletion strains, locus YDL074C, strain BRE1, hits give low values
[6] = S. cerevisiae deletion strains, locus YDL101C, strain DUN1, hits give low values
[7] = S. cerevisiae deletion strains, locus YDL185W, strain tfp1, hits give low values
[8] = S. cerevisiae deletion strains, locus YDL192W, strain arf1, hits give low values
[9] = S. cerevisiae deletion strains, locus YDR101C, strain arx1, hits give low values
[10] = S. cerevisiae deletion strains, locus YDR162C, strain NBP2, hits give low values
[11] = S. cerevisiae deletion strains, locus YDR318W, strain mcm21, hits give low values
[12] = S. cerevisiae deletion strains, locus YDR388W, hits give low values
[13] = S. cerevisiae deletion strains, locus YDR502C, strain sam2, hits give low values
[14] = S. cerevisiae deletion strains, locus YER110C, hits give low values
[15] = S. cerevisiae deletion strains, locus YER155C, strain BEM2, hits give low values
[16] = S. cerevisiae deletion strains, locus YER167W, strain BCK2, hits give low values
[17] = S. cerevisiae deletion strains, locus YGL078C, strain dbp3, hits give low values
[18] = S. cerevisiae deletion strains, locus YGL086W, strain mad1, hits give low values
[19] = S. cerevisiae deletion strains, locus YGL248W, strain PDE1, hits give low values
[20] = S. cerevisiae deletion strains, locus YGR078C, strain PAC10, hits give low values
[21] = S. cerevisiae deletion strains, locus YGR135W, strain pre9, hits give low values
[22] = S. cerevisiae deletion strains, locus YGR252W, strain gcn5, hits give low values
[23] = S. cerevisiae deletion strains, locus YHR079C, strain IRE1 (second series), hits give low values
[24] = S. cerevisiae deletion strains, locus YHR094C, strain hxt1, hits give low values
[25] = S. cerevisiae deletion strains, locus YHR129C, strain ARP1, hits give low values
[26] = S. cerevisiae deletion strains, locus YHR200W, strain rpn10, hits give low values
[27] = S. cerevisiae deletion strains, locus YIL066C, strain RNR3, hits give low values
[28] = S. cerevisiae deletion strains, locus YIL073C, strain SPO22, hits give low values
[29] = S. cerevisiae deletion strains, locus YIL125W, strain kgd1, hits give low values
[30] = S. cerevisiae deletion strains, locus YIR030C, strain dcg1, hits give low values
[31] = S. cerevisiae deletion strains, locus YJL095W, strain BCK1, hits give low values
[32] = S. cerevisiae deletion strains, locus YJL134W, strain LCB3, hits give low values
[33] = S. cerevisiae deletion strains, locus YJL168C, strain set2, hits give low values
[34] = S. cerevisiae deletion strains, locus YJL187C, strain SWE1 (second series), hits give low values
[35] = S. cerevisiae deletion strains, locus YKL009W, strain mrt4, hits give low values
[36] = S. cerevisiae deletion strains, locus YKL068W, hits give low values
[37] = S. cerevisiae deletion strains, locus YKL085W, strain MDH1 (second series), hits give low values
[38] = S. cerevisiae deletion strains, locus YKL085W, strain MDH1, hits give low values
[39] = S. cerevisiae deletion strains, locus YKL190W, strain CNB1, hits give low values
[40] = S. cerevisiae deletion strains, locus YKR001C, strain vps1, hits give low values
[41] = S. cerevisiae deletion strains, locus YLR039C, strain RIC1, hits give low values
[42] = S. cerevisiae deletion strains, locus YLR058C, strain SHM2, hits give low values
[43] = S. cerevisiae deletion strains, locus YLR102C, strain apc9, hits give low values
[44] = S. cerevisiae deletion strains, locus YLR268W, strain sec22, hits give low values
[45] = S. cerevisiae deletion strains, locus YLR330W, strain CHS5, hits give low values
[46] = S. cerevisiae deletion strains, locus YLR342W, strain FKS1 (second series), hits give low values
[47] = S. cerevisiae deletion strains, locus YLR371W, strain rom2, hits give low values
[48] = S. cerevisiae deletion strains, locus YLR418C, strain cdc73, hits give low values
[49] = S. cerevisiae deletion strains, locus YML016C, strain PPZ1, hits give low values
[50] = S. cerevisiae deletion strains, locus YML032C, strain rad52, hits give low values
[51] = S. cerevisiae deletion strains, locus YML124C, strain tub3, hits give low values
[52] = S. cerevisiae deletion strains, locus YMR078C, strain ctf18, hits give low values
[53] = S. cerevisiae deletion strains, locus YMR223W, strain ubp8, hits give low values
[54] = S. cerevisiae deletion strains, locus YMR307W, strain GAS1, hits give low values
[55] = S. cerevisiae deletion strains, locus YNL067W, strain RPL9B, hits give low values
[56] = S. cerevisiae deletion strains, locus YNL153C, strain GIM3, hits give low values
[57] = S. cerevisiae deletion strains, locus YNL233W, strain BNI4, hits give low values
[58] = S. cerevisiae deletion strains, locus YNL250W, strain rad50, hits give low values
[59] = S. cerevisiae deletion strains, locus YNL271C, strain bni1, hits give low values
[60] = S. cerevisiae deletion strains, locus YNL298W, strain CLA4, hits give low values
[61] = S. cerevisiae deletion strains, locus YNL307C, strain MCK1, hits give low values
[62] = S. cerevisiae deletion strains, locus YNR052C, strain pop2, hits give low values
[63] = S. cerevisiae deletion strains, locus YOL012C, strain htz1
[64] = S. cerevisiae deletion strains, locus YOL147C, strain pex11, hits give low values
[65] = S. cerevisiae deletion strains, locus YOR061W, strain CKA2, hits give low values
[66] = S. cerevisiae deletion strains, locus YOR069W, strain VPS5, hits give low values
[67] = S. cerevisiae deletion strains, locus YOR136W, strain idh2, hits give low values
[68] = S. cerevisiae deletion strains, locus YOR144C, strain elg1, hits give low values
[69] = S. cerevisiae deletion strains, locus YOR184W, strain ser1, hits give low values
[70] = S. cerevisiae deletion strains, locus YOR316C, strain cot1, hits give low values
[71] = S. cerevisiae deletion strains, locus YPR119W, strain clb2, hits give low values
[72] = S. cerevisiae deletion strains, locus YPR141C, strain kar3, hits give low values
[73] = S. cerevisiae deletion strains, locus YPR163C, strain tif3, hits give low values
[74] = S. cerevisiae deletion strains, locus YPR167C, strain met16, hits give low values
[75] = S. cerevisiae deletion strains, strain wtn01, hits give low values
[76] = S. cerevisiae deletion strains, locus YGR229C, strain SMI1, hits give low values
[77] = S. cerevisiae deletion strains, locus YNL322C, strain KRE1, hits give low values

Measured: normalized growth

COc1cc2c(cc1O)C(Cc1ccc(O)cc1)N(C)CC2 (stereo unspecified)
inactive: S. cerevisiae deletion strains, locus YAL013W, strain DEP1, hits give low values 1.01 | [1] 1.02 | [2] 1.02 | [3] 1 | [4] 1.05 | [5] 1.06 | [6] 1.02 | [7] 1.01 | [8] 1.02 | [9] 1.01 | [10] 1.05 | [11] 1.01 | [12] 1.01 | [13] 0.979 | [14] 0.977 | [15] 1.01 | [16] 1.02 | [17] 0.984 | [18] 1.01 | [19] 1.03 | [20] 1.02 | [21] 0.981 | [22] 0.923 | [23] 0.991 | [24] 0.982 | [25] 1.02 | [26] 0.986 | [27] 1.03 | [28] 0.998 | [29] 1.01 | [30] 1 | [31] 1.03 | [32] 1.02 | [33] 0.998 | [34] 1.02 | [35] 1.02 | [36] 0.998 | [37] 1.01 | [38] 1.01 | [39] 1.02 | [40] 1.01 | [41] 1.05 | [42] 1.04 | [43] 0.977 | [44] 1.03 | [45] 1.02 | [46] 1.07 | [47] 1.01 | [48] 1.01 | [49] 1.02 | [50] 1.01 | [51] 0.999 | [52] 0.994 | [53] 0.993 | [54] 1.12 | [55] 1.01 | [56] 1.01 | [57] 1.01 | [58] 1 | [59] 1.01 | [60] 1.01 | [61] 0.994 | [62] 0.982 | [63] 0.669 | [64] 1 | [65] 1.03 | [66] 1.01 | [67] 0.972 | [68] 0.996 | [69] 1.05 | [70] 0.989 | [71] 0.991 | [72] 1.01 | [73] 0.998 | [74] 0.973 | [75] 1.01

O=c1ccn([C@@H]2O[C@H](COP(=O)(O)OP(=O)(O)O)[C@@H](O)[C@H]2O)c(=O)[nH]1
inactive: S. cerevisiae deletion strains, locus YAL040C, strain CLN3, hits give low values 0.981 | S. cerevisiae deletion strains, locus YCL061C, strain MRC1 (second series), hits give low values 0.991 | S. cerevisiae deletion strains, locus YDR363W, strain ESC2, hits give low values 0.981 | S. cerevisiae deletion strains, locus YER002W, strain NOP16, hits give low values 0.995 | [76] 0.972 | S. cerevisiae deletion strains, locus YJR075W, strain HOC1, hits give low values 0.976 | [54] 0.985 | [56] 0.983 | S. cerevisiae deletion strains, locus YNL175C, strain NOP13, hits give low values 0.988 | S. cerevisiae deletion strains, locus YNL197C, strain WHI3, hits give low values 0.967 | S. cerevisiae deletion strains, locus YNL224C, strain SQS1, hits give low values 0.992 | [77] 0.971 | S. cerevisiae deletion strains, locus YOR083W, strain WHI5 (second series), hits give low values 0.992 | S. cerevisiae deletion strains, locus YPL241C, strain CIN2, hits give low values 1

NC(N)=NCCC[C@@H](NC(=O)[C@@H](N)Cc1ccc(O)cc1)C(=O)O
inactive: [1] 1.01 | [2] 1.01 | [3] 1.01 | [4] 1.02 | [5] 1.01 | [6] 1 | S. cerevisiae deletion strains, locus YDL134C, strain PPH21, hits give low values 1.01 | [7] 1.01 | [8] 1.01 | [9] 0.996 | S. cerevisiae deletion strains, locus YDR150W, strain NUM1, hits give low values 1.01 | [10] 1 | [11] 1.01 | [12] 1.01 | [13] 1.02 | S. cerevisiae deletion strains, locus YEL061C, strain CIN8, hits give low values 1.01 | [14] 1.02 | [15] 1.01 | [16] 1.01 | [17] 1.01 | [18] 1 | [19] 1.01 | [20] 0.996 | [21] 1.01 | [76] 0.997 | [22] 0.99 | S. cerevisiae deletion strains, locus YHR030C, strain SLT2, hits give low values 1.01 | [23] 1.01 | [24] 1.01 | [25] 1 | [26] 1.01 | [27] 1.01 | [28] 1.03 | [29] 1.01 | [30] 1.01 | [31] 0.996 | [32] 1.01 | [33] 1.01 | [34] 1.01 | S. cerevisiae deletion strains, locus YJR043C, strain POL32, hits give low values 1.01 | [35] 0.997 | [36] 1.01 | [37] 1.01 | [38] 1.01 | [39] 1.01 | [40] 0.993 | [41] 1.03 | [42] 1.01 | [43] 1.01 | S. cerevisiae deletion strains, locus YLR262C, strain YPT6, hits give low values 0.992 | [44] 1.01 | [45] 1.01 | [46] 1.02 | [47] 1.01 | [48] 1.02 | [49] 1 | [50] 1.02 | [51] 1.01 | [52] 1.01 | [53] 1.01 | [54] 0.979 | [55] 1.01 | [56] 0.993 | [57] 1.01 | [58] 0.998 | [59] 1.01 | [60] 1.01 | [61] 1.01 | [77] 1.01 | [62] 1.02 | S. cerevisiae deletion strains, locus YOL006C, strain TOP1, hits give low values 1.03 | [63] 1.88 | [64] 1.01 | [65] 1.01 | [66] 1.01 | [67] 1 | [68] 1.01 | [69] 1.01 | [70] 1.01 | S. cerevisiae deletion strains, locus YPL055C, strain LGE1, hits give low values 1 | [71] 1.01 | [72] 1.01 | [73] 1.02 | [74] 1.01 | [75] 0.999 | S. cerevisiae strains, strain wild type, hits give low values 1
